A selection: hits, their analogues and other compounds. The true share with any hit is near 4.6%.
KKLEB cytotox = reduces viability of KKLEB cystic fibrosis airway cells; KKLEB CF airway cells viability, ATPlite luminescence, overnight; stronger effect = lower value; cells stimulated with P. aeruginosa culture filtrate; activity change (cytotoxicity), % at 5 µM; 360,000 compounds, 0.36% hits; AID 602141;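 active = corrected activity change at or below -50% at 5 µM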
ABHD5-PLIN5 inh = ABHD5-PLIN5 protein interaction inhibition | Q00G26+Q8WTS1 | Split G. princeps luciferase complementation, luminescence, 4 h | inhibition, % at 4 µM | 360,000 compounds, 0.78% hits | AID 602281;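 active = inhibition above the mean inhibition across every tested compound plus 3 SD, cut at about 22% in these data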;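 note: 0% = DMSO only wells and the 100% control is not disclosed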
Peg3 promoter = Peg3 promoter activity inhibition; HeLa PEG-Prom luciferase reporter, luminescence, overnight; inhibition, % at 20 µM; 360,000 compounds, 1.7% hits;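 active = inhibition of at least 50% at 20 µM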
CF NFkB inh = cystic fibrosis NF-kB activation inhibition | inhibition, % at 5 µM | AID 588850 | KKLEB NF-kB-GFP reporter, PAF-induced, GFP fluorescence overnight | 360,000 compounds, 0.86% hits;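 active = at least 50% inhibition at 5 µM, scaled per plate between neutral and stimulator controls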;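 note: PAF is a Pseudomonas aeruginosa culture filtrate used as stimulus; plate controls were PAF-stimulated DMSO wells for no effect and unstimulated DMSO wells for full effect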
HIF-2a inh = inhibitors of HIF-2a. inhibition, % at 18.8 µM. 360,000 compounds, 0.72% hits. 786-0 RCC cells HIF-2a reporter, luciferase luminescence, overnight. AID 624352;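 active = inhibition of the luminescence signal of 40% or more relative to plate controls, in a single-dose primary screen at 18.75 µM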
Mdm2-MdmX inh = disrupts the human Mdm2-MdmX interaction. O15151+Q00987. SaOS-2 split-luciferase Mdm2/MdmX complementation, luminescence. inhibition, % at 8 µM. 330,000 compounds, 3% hits. AID 485346;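 active = inhibition of at least 50% at 8 µM in the primary screen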
ABHD5-PLIN5 conf = confirmation of human ABHD5-PLIN5 interaction inhibitors; shares compounds with ABHD5-PLIN5 inh; biochemical ABHD5-PLIN5 interaction, luminescence; inhibition, % at 4 µM; 2,200 compounds, 67% hits; AID 651612; in the data active = inhibition above about 23%;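 note: 0% = DMSO vehicle wells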
HNF4 split-luc = counter-screen for ABHD5-PLIN5 inhibitors: HNF4 split-luciferase; shares compounds with ABHD5-PLIN5 inh; HNF4 dimerization, luminescence, biochemical; inhibition, % at 4 µM; 2,200 compounds, 77% hits; AID 651674;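 active = mean inhibition across replicate wells exceeding the computed hit threshold, cut at about 13% in these data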;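 note: light from luciferase halves that rejoin when HNF4 fusion proteins dimerize; 0% = DMSO only wells and the 100% control is not given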
* = called active by the depositor; . = no result given.

SMILES | KKLEB cytotox | ABHD5-PLIN5 inh | Peg3 promoter | CF NFkB inh | HIF-2a inh | Mdm2-MdmX inh | ABHD5-PLIN5 conf | HNF4 split-luc
O=C1COc2ccc(C(=O)/C=C/c3ccccc3)cc2N1 | 1.2 | 47.4* | 19.6 | 1.9 | -127.3 | 38.7 | 76.9* | 62.2*
COc1ccc(-c2cc(=O)n(CCC#N)[nH]2)cc1 | 2.5 | 25.6* | -0.4 | -1.2 | 7.0 | -17.8 | -11.2 | -14.5
C#CCOCCOCCOCCNc1nc(N2CCN(C(=O)CCCCCCCCCCNC(=O)[C@@H](CCSC)n3cc(CCO)nn3)CC2)nc(N2CCN(C(=O)CCCCCCCCCCNC(=O)[C@H](CCSC)n3cc(CCO)nn3)CC2)n1 | 7.7 | 43.7* | -0.6 | 33.5 | -3.1 | 26.3 | 9.4 | -19.7
Cc1cc(NC(=O)c2ccc(S(=O)(=O)N3CCOCC3)cc2)nc2c1c(=O)oc1ccccc12 | . | . | . | . | . | 24.7 | . | .
CC1(C)CC(=O)/C(=C\c2cccc([N+](=O)[O-])c2)C(C)(C)N1 | -12.0 | 26.2* | 28.4 | 21.3 | 29.6 | 11.3 | 36.9* | 44.4*
CCOC1=C2[C@@H](CN(S(=O)(=O)c3ccc(C)cc3)[C@H]2c2ccc(CC)cc2)[C@H]2C(=O)N(C)C(=O)[C@H]2C1 | -15.3 | -1.3 | 3.1 | 17.3 | 5.6 | . | . | .
CC(C)C[C@H]1CNC(=S)N1C[C@H]1CCCN1C[C@H](CC(C)C)N1C[C@H](Cc2ccc(O)cc2)N(CCc2ccccc2)C1=S | -18.7 | 26.1* | 69.2* | 45.0 | -37.3 | . | 3.1 | 10.8
O=C(NCc1ccccc1)C(c1ccncc1)n1c(=O)c(-c2ccco2)nc2ccccc21 (stereo not drawn) | . | 35.8* | . | . | -21.1 | . | 31.4* | 13.9*
COc1ccc(NC(=O)C(c2ccccc2F)n2c(=O)c(-c3ccco3)nc3ccccc32)cc1 (stereo not drawn) | . | 10.1 | . | . | -3.3 | . | . | .
O=C(Cn1c2ccccc2c(=O)c2ccccc21)Nc1ccccc1F | 2.4 | -4.4 | 12.8 | -14.3 | 22.6 | 19.8 | . | .
CC(Oc1ccc(Br)cc1)C(=O)N1CCC(C(N)=O)CC1 (stereo not drawn) | -2.2 | 45.0* | -3.2 | -4.1 | 18.0 | 11.0 | 9.7 | 6.6
Cc1nn(CCc2nc(-c3ccco3)cs2)c2[nH]c(=O)cc(C(F)(F)F)c12 | -2.1 | 41.4* | 6.6 | -16.8 | 6.2 | 21.1 | 21.3 | 16.3*
CCCCCNC(=O)C(c1ccc(C(F)(F)F)cc1)n1c(=O)c(-c2ccco2)nc2ccccc21 (stereo not drawn) | . | 83.0* | . | . | 6.0 | . | 46.6* | 5.5
c1cncc(-c2nnc3sc(C4CCCCC4)nn23)c1 | -8.1 | -1.8 | 8.7 | -2.6 | -1.7 | 9.6 | . | .
CC1(C)Oc2cc3oc(=O)ccc3c3c2C2C1CCC(C)(O3)C2O (stereo not drawn) | -11.5 | -2.3 | -5.8 | -6.8 | 16.0 | . | . | .
Cn1c(NCCN(CCO)CCCc2ccc([N+](=O)[O-])cc2)cc(=O)n(C)c1=O | 0.3 | 29.8* | -0.3 | -0.4 | 4.4 | -0.1 | 2.2 | 1.7
O=C(CC(Nc1cccc(Cl)c1Cl)C(=O)O)c1ccccc1 (stereo not drawn) | 10.7 | 85.5* | -10.8 | -7.7 | -79.9 | 17.2 | 14.7 | 73.1*
O=C(NCc1ccccc1)C(CCc1ccccc1)n1c(=O)c(-c2ccccc2)nc2ccccc21 (stereo not drawn) | . | 37.5* | . | . | 20.4 | . | 41.1* | 27.7*
CCOC(=O)c1cc2c(=O)n3ccccc3nc2n(Cc2ccco2)c1=NC(=O)c1ccccc1OC | -6.8 | 44.3* | -17.3 | -23.6 | -10.9 | -5.6 | 20.3 | 73.3*
O=C(NCCCN1CCOCC1)c1c(-c2ccccc2)oc2c1C(OCCCCCO)CCC2 (stereo not drawn) | . | -0.9 | . | . | -1.8 | . | . | .
C=CCNC(=O)C1CC1(c1cccc(C)c1)c1cccc(C)c1 (stereo not drawn) | -4.1 | -0.4 | 12.1 | -0.9 | 20.1 | 13.8 | . | .
O=C(N/N=C/C=C/c1ccccc1)NC1CCCCC1 | -7.3 | -4.3 | -46.5 | -7.1 | -108.9 | 0.3 | . | .
O=C(NCc1ccco1)c1cnn2c(C(F)(F)F)cc(-c3cccs3)nc12 | -4.2 | 24.0* | 10.0 | -8.4 | 5.6 | 43.3 | 24.7* | 46.7*
CCOC(=O)c1nnn2c1nc(SCC(C)=O)c1ccccc12 | -6.0 | -1.6 | 5.5 | -0.5 | -0.7 | -14.5 | . | .
COc1ccc([C@@H]2C[C@H]3CN(c4ccccc4)C(=O)[C@]34CCCN24)c(OC)c1OC | -7.6 | 0.2 | -1.6 | 5.1 | 18.9 | 15.7 | . | .

Compound activity (PubChem BioAssay)
